Entries with a potency or affinity are not part of this list. A number with no mark means an inactive call.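 The calls were made as follows: active = every repeat run showing a signal drop whose fitted half-maximal concentration is at most twice the top tested concentration; inconclusive = repeat runs disagree, or flat partial drop, or poor fit; inactive = the rest.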
Experiment: HEK293T cytotoxicity, dose response, cytotoxicity control for miR-122 modulator project, cell-based, activator set, cherry-pick (AID 720690);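 also: 0% = neutral control wells and -100% = MG132 cytotoxic control wells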
Details: HEK293T viability, CellTiter-Glo luminescence, 48 h; series mostly up to 26 µM; activity change, negative = cytotoxicity: at the top concentration
In the case of C[C@H](CO)N1C[C@H](C)[C@@H](CN(C)Cc2ccc(-c3ccccc3)cc2)Oc2ncc(C#CCN(C)C)cc2C1=O, the “activity change, negative = cytotoxicity” value is reported as -27.3%.
In the case of Cc1c(CC(=O)NCCCC(=O)O)c(=O)oc2cc3occ(-c4ccccc4)c3cc12, the “activity change, negative = cytotoxicity” value is reported as 3.83%.
With CN(C)CCCNC(=O)C[C@H]1CC[C@H]2[C@H](COc3ccc(NC(=O)c4cccc(F)c4)cc3C(=O)N2C)O1 the “activity change, negative = cytotoxicity” value was -18.8%.
In the case of C[C@@H]1CN([C@@H](C)CO)C(=O)c2cccc(NC(=O)Nc3ccc4c(c3)OCO4)c2O[C@@H]1CN(C)Cc1ccc(Oc2ccccc2)cc1, the “activity change, negative = cytotoxicity” value is reported as -15.5%.
With CO[C@@H]1CN(C)C(=O)c2ccc(NS(=O)(=O)c3ccc(C)cc3)cc2OC[C@@H](C)N(C(=O)NC(C)C)C[C@H]1C the “activity change, negative = cytotoxicity” value was 8.28%.
For O=C(COC(=O)c1ccccc1)Nc1cc(Cl)ccc1Oc1ccccc1, the “activity change, negative = cytotoxicity” value was -5.95%.
In the case of COc1cc(-c2nnc(-c3ccco3)o2)ccc1OCc1ccccc1, the “activity change, negative = cytotoxicity” value is reported as -1.14%.
In the case of CN1C(=O)c2cc(NC(=O)c3cccs3)ccc2OC[C@@H]2O[C@@H](CC(=O)NCCN3CCCCC3)CC[C@@H]21, the “activity change, negative = cytotoxicity” value is reported as -7.8% [at 23.5 µM].
For CN1C(=O)c2cc(NC(=O)c3cccc(F)c3)ccc2OC[C@H]2O[C@@H](CC(=O)NC3CCC3)CC[C@H]21, the “activity change, negative = cytotoxicity” value was 2.97%.
In the case of CN1C(=O)c2cc(NC(=O)c3cccs3)ccc2OC[C@H]2O[C@H](CC(=O)NCCN3CCCCC3)CC[C@H]21, the “activity change, negative = cytotoxicity” value is reported as -5.42%.
With O=C(C1CCCC1)N1C[C@H]2[C@@H](c3ccccc31)[C@H](CO)N2C(=O)Nc1cccc(F)c1 the “activity change, negative = cytotoxicity” value was 0.05%.
For O=C(COC(=O)Cc1ccc(S(=O)(=O)N2CCOCC2)s1)Nc1ccc2c(c1)OCO2, the “activity change, negative = cytotoxicity” value was -7.67%.
With CCNC(=O)Nc1ccc2c(c1)C(=O)N(C)[C@H]1CC[C@@H](CC(=O)NCCOC)O[C@@H]1CO2 the “activity change, negative = cytotoxicity” value was -0.32%.
In the case of C[C@@H]1CN([C@H](C)CO)S(=O)(=O)c2ccc(C3=CCCC3)cc2O[C@@H]1CN(C)C(=O)C1CCOCC1, the “activity change, negative = cytotoxicity” value is reported as 4.94%.
With C[C@@H]1CN([C@H](C)CO)S(=O)(=O)c2ccc(-c3ccccc3)cc2O[C@@H]1CN(C)C(=O)c1ccc2c(c1)OCO2 the “activity change, negative = cytotoxicity” value was -20.1%.
With CCNC(=O)C[C@H]1CC[C@H]2[C@@H](COc3ccc(NC(=O)c4ccccc4)cc3C(=O)N2C)O1 the “activity change, negative = cytotoxicity” value was -7.25%.
For CCCNC(=O)C[C@@H]1CC[C@@H]2[C@H](COc3ccc(NC(=O)Nc4ccccc4F)cc3C(=O)N2C)O1, the “activity change, negative = cytotoxicity” value was 2.78%.
In the case of CN1C(=O)c2cc(NC(=O)c3cccc(F)c3)ccc2OC[C@@H]2O[C@@H](CC(=O)Nc3ccccc3)CC[C@@H]21, the “activity change, negative = cytotoxicity” value is reported as -29.8% [at 23.5 µM].
For O=C(CSc1nc2ccccc2s1)N1CCOCC1, the “activity change, negative = cytotoxicity” value was -6.56%.
With COc1ccc(-c2oc3ncnc(NCCCN4CCOCC4)c3c2-c2ccc(OC)cc2)cc1 the “activity change, negative = cytotoxicity” value was -33.6%.
With COCCN(C[C@@H]1[C@@H](c2ccccc2)[C@H](CO)N1C(=O)C1CCC1)C(C)=O the “activity change, negative = cytotoxicity” value was 5.88%.
In the case of CN1C(=O)c2cc(NS(=O)(=O)c3cccc(F)c3)ccc2OC[C@@H]2O[C@@H](CC(=O)O)CC[C@@H]21, the “activity change, negative = cytotoxicity” value is reported as 10.7% [at 23.5 µM].
In the case of Cc1ccccc1NC(=O)Nc1ccc2c(c1)C(=O)N(C)[C@@H]1CC[C@H](CC(=O)NCC3CC3)O[C@@H]1CO2, the “activity change, negative = cytotoxicity” value is reported as 9.82%.
With CC#CCCCC(=O)Nc1ccccc1C(=O)O the “activity change, negative = cytotoxicity” value was 4.16%.
For CC(C)Oc1ccc(CNCCC2(C(C)C)CCOC(C)(C)C2)cc1 (stereo not given), the “activity change, negative = cytotoxicity” value was 12%.
With O=C(COc1cccc2ccccc12)Nc1nc2ccccc2[nH]1 the “activity change, negative = cytotoxicity” value was 19.3%.
In the case of C[C@@H]1CN([C@@H](C)CO)C(=O)c2cc(NC(=O)NC3CCCCC3)ccc2O[C@@H]1CN(C)C(=O)Nc1ccc2c(c1)OCO2, the “activity change, negative = cytotoxicity” value is reported as -8.64%.
With CCNC(=O)Nc1ccc2c(c1)C(=O)N(C)[C@H]1CC[C@H](CC(=O)Nc3ccccc3F)O[C@@H]1CO2 the “activity change, negative = cytotoxicity” value was 8.23%.
With Cc1ccccc1NC(=O)Nc1ccc2c(c1)C(=O)N(C)[C@H]1CC[C@@H](CC(=O)O)O[C@H]1CO2 the “activity change, negative = cytotoxicity” value was -5.08% [at 23.5 µM].
For COc1cc(N)c(Cl)cc1NC(=O)c1ccccc1, the “activity change, negative = cytotoxicity” value was -16.9%.
For OC[C@H]1[C@@H](c2ccccc2)[C@@H](CNCC2CCC2)N1CC1CC1, the “activity change, negative = cytotoxicity” value was -5.03%.
For C[C@H](CO)N1C[C@H](C)[C@H](CN(C)C(=O)Nc2ccc3c(c2)OCO3)Oc2ncc(-c3cccc(C(F)(F)F)c3)cc2C1=O, the “activity change, negative = cytotoxicity” value was -28.7%.
With Cc1ccc(-c2ccc3c(c2)O[C@H](CN(C)Cc2cncnc2)[C@H](C)CN([C@@H](C)CO)S3(=O)=O)cc1 the “activity change, negative = cytotoxicity” value was -21.3%.
For CNC(=O)C[C@@H]1CC[C@H]2[C@@H](COc3ccc(NC(=O)C(C)C)cc3C(=O)N2C)O1, the “activity change, negative = cytotoxicity” value was -2.67%.
For CN1C(=O)c2cc(NC(=O)C3CC3)ccc2OC[C@@H]2O[C@H](CC(=O)NC3CCC3)CC[C@H]21, the “activity change, negative = cytotoxicity” value was -3.55% [at 23.5 µM].
With C/C(=N\Nc1cc(N2CCCCC2)nc(C)n1)c1ccc(Br)cc1 the “activity change, negative = cytotoxicity” value was -41.1%.
For CCN(C[C@H]1[C@H](c2ccccc2)[C@@H](CO)N1S(C)(=O)=O)C(=O)C1CC1, the “activity change, negative = cytotoxicity” value was -5.84%.
For COc1ccc(CN2CCOC2=O)cc1OC, the “activity change, negative = cytotoxicity” value was -2.26%.
For CCC(=O)N1[C@H](CN(CC)C(=O)c2ccccc2)[C@@H](c2ccccc2)[C@@H]1CO, the “activity change, negative = cytotoxicity” value was -9.62%.
In the case of CNC(=O)C[C@H]1CC[C@@H]2[C@H](COc3ccc(NC(=O)Nc4cccc(F)c4)cc3C(=O)N2C)O1, the “activity change, negative = cytotoxicity” value is reported as -6.54%.
